Measurements from the supplement of paper PMC12632987.
The full ranking holds about 4,500 sequences; the median of “median log2 fold change of GCK-ALFA target abundance (FLAG IP / Myc IP barcode read proportion)” is about 0.078, and the lowest 2% start at about -0.6. This excerpt belongs to a sample that is enriched for the lowest values.

B1: GBRAP_9_7127 (protein)
chain: KKELVEKLKEVVEEMIEDISKVVPEVTEEMKEEFLKKVEELEKEALEDESLTPEEIKEKFKELVEEIKEEVKKIVDEELKKLVEAIALTALEEIDEIVEE
B2: GBRAP_52_6037 (protein)
chain: MREKMREKAEEIVKLVLEGKLEEAEKLIRELVETLSEEELLLLGEELARIAREAPEEELDAILEAAFILADELIEGGYEEVLADEIEARVTRAAVERLER
B3: GBRAP_11_2679 (protein)
chain: KKEQLKKIAEIAKELAEAIEKLLKEGVDNEKLLKEIKKLLKELKELAEKYADEGLKTLAEIAAELFEEALANPENAEHYLELLLAAVRVLLANVEEEIDE
B4: GBRAP_52_6366 (protein)
chain: DLEEAVKLLREAVKAVLEGKEEEAEKILKEIVENFSEETILEAARRLAEELLEKSLEEAEAFLEAAIMLADILEEAGKSEVVGDEIEAIAARTLMEIRER
B5: GBRAP_11_2721 (protein)
chain: KAEKLKALAEKAEALAEKVEKLIKEGPKKEEIKKLAEEVEKLREEAKKIGASEDVLKTLDIAAENLKKAIEDPSNVEEHLKNAAAALRVAAGQLLLEAEE
B6: GBRAP_160_4055 (protein)
chain: AEEKERLIADVDAAEAAILAVIDEEGAEAAAVMADGEFGAIIMEAAELPTASDELVDALEAIRDALVAGLRANAAASPAELKALVRAAAAAAKEAIKKHY
B7: GBRAP_160_4135 (protein)
chain: SEELEKLIKEIKEIGEEALEMIEGETPENAKVIARVALGDIVMLVESNDAISEETEDEIGKIADEAEATLKANPDLTVEEIKALLKEATEKVVEIIEKEK
B8: GBRAP_52_6087 (protein)
chain: MEERLEKLAKEIAEAVAAGKRDEALALMEKAIKELSVEEIKKLFKLAAELVAKLGEEAEELFVDLLDEAEDLLIEAGISEEDALLIVGDAEAALAKAVAA
B9: GBRAP_52_6086 (protein)
chain: MEERLEALAREIAAAVAAGDREGALALIEEAIKELSVEEIRRLLRLAAERVAALGEDAHVLFVDLLDEAEDLMIKAGISEEDALLIVGDAEAALAKAVAA

target: GABARAP, O95166; test: median log2 fold change of GCK-ALFA target abundance (FLAG IP / Myc IP barcode read proportion) (log2 ratio); each designed protein is fused to an ALFA-tag nanobody in HEK293 cells to bring the named protein to FLAG-tagged glucokinase (GCK); Myc marks an untargeted standard; higher = target protein stabilised (more abundant); conditions: target protein: 3xFLAG-MCP-GCK-ALFA reporter; HEK293 landing pad (RPLP)
Sequence (O95166 whole entry, the tested form may be a part): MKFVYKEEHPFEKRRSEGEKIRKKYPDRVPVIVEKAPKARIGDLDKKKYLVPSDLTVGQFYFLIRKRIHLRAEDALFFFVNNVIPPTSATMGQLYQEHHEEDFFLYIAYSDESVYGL
Outline: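 The readout is target abundance, the per-binder median log2 ratio of FLAG to Myc barcode read proportions. It came from HEK293 landing-pad cells carrying a recombined ALFA-nanobody-fused binder library, induced with 2 μg mL^−1 doxycycline and transfected with a plasmid for a FLAG-tagged target and a Myc-tagged standard. After 48 h, lysates were immunoprecipitated with anti-FLAG and anti-Myc, and circular RNA barcodes were reverse transcribed, amplified and sequenced. Each barcode needed a proportion of at least 10^−7 in both replicates and each binder at least 3 barcodes per replicate, a pseudocount of 10^−6 was added, and the replicates were pooled.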

Binder | median log2 fold change
B1 | 0.275
B2 | -0.655
B3 | -0.169
B4 | -0.214
B5 | 0.0939
B6 | 0.183
B7 | -0.387
B8 | -0.234
B9 | -0.626
